Assay results published in the supplement of paper PMC10849652.
Targets with a hit are over-represented here; the source holds about 7,900 in all. About 0.6% of all pairs of compound and target were hits.

compound: CON(C)C(=O)N1N=C(c2cc(F)ccc2F)S[C@@]1(CCCN)c1ccccc1 [filanesib]; test: log2 fold change, soluble protein after heating vs DMSO (PISA); higher = thermal stabilisation; K562 cells, 10 uM, 30 min; active = over 0.2 and 3.5 SD of the protein, either way, in both replicates (recomputed)
In short: (§1)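 K562 cells (2×10^6 cells/mL) were treated with 10 μM compound for 30 min, and aliquots were heated for 3 min over 48°C-58°C. Pooled aliquots were extracted in PBS with 0.5% NP-40 at 4°C, and the supernatant after 21,000xg for 90 min was measured by TMTpro 16plex LC-MS/MS with channel sums equalised. Reported thermal stability, relative to control samples and from duplicates, is a log2 fold change.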

Chain of UniProt P51809 (P51809 whole entry, looked up): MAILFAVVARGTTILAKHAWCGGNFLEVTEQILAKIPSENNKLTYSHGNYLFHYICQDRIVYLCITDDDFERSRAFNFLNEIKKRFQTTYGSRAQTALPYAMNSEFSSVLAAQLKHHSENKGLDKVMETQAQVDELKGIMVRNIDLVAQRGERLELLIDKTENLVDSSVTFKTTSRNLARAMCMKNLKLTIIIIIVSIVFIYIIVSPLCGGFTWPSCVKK
Chain of UniProt Q92890 (Q92890 whole entry, looked up): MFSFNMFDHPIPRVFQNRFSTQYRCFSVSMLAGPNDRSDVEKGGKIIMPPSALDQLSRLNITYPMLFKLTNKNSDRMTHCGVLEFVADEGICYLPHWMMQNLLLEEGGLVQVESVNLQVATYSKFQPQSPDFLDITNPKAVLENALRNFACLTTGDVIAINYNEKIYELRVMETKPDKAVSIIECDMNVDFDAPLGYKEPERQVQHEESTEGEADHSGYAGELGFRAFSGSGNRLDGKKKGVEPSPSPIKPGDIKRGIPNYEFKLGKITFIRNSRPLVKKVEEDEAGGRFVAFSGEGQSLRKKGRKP
Chain of UniProt Q9P253 (Q9P253 whole entry, looked up): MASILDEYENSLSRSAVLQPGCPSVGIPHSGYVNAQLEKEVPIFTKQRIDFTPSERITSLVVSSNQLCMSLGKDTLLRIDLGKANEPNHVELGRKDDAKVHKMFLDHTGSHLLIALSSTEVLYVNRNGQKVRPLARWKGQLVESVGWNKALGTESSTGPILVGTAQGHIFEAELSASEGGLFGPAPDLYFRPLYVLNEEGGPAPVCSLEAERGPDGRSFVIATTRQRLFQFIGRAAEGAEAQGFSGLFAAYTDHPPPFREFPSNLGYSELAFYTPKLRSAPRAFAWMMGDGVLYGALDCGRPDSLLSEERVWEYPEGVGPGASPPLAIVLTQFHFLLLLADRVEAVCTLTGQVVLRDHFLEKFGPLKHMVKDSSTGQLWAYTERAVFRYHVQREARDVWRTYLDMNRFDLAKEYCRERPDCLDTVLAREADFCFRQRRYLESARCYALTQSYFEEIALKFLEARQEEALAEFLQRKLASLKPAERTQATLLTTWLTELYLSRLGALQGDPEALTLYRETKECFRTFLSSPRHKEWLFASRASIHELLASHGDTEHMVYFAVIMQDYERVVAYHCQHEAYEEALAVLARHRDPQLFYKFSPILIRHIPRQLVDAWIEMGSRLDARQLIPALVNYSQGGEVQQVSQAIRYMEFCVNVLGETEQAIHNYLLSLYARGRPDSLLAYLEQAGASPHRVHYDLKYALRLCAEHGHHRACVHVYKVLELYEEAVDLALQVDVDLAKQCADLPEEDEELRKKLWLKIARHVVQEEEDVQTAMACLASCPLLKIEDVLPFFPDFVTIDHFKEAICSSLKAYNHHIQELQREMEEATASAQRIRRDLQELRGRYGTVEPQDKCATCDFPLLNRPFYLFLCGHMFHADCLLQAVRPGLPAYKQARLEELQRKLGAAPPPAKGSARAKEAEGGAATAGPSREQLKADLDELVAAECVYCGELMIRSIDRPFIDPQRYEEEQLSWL
Chain of UniProt P54578 (P54578 whole entry, looked up): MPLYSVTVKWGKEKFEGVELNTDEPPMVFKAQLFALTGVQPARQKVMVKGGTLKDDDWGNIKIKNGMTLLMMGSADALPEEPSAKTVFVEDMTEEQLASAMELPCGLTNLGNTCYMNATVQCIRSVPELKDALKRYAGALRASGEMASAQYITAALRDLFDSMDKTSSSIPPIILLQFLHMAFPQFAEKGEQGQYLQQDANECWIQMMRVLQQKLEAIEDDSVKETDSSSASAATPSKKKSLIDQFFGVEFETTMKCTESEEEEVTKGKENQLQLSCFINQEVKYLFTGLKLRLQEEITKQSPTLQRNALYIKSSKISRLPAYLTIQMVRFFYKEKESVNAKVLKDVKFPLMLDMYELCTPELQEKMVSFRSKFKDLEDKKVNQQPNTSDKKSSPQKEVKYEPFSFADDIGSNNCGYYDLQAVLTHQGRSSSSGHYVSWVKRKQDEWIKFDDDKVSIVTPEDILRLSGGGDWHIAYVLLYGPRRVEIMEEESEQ
Chain of UniProt Q9Y4E8 (Q9Y4E8 whole entry, looked up): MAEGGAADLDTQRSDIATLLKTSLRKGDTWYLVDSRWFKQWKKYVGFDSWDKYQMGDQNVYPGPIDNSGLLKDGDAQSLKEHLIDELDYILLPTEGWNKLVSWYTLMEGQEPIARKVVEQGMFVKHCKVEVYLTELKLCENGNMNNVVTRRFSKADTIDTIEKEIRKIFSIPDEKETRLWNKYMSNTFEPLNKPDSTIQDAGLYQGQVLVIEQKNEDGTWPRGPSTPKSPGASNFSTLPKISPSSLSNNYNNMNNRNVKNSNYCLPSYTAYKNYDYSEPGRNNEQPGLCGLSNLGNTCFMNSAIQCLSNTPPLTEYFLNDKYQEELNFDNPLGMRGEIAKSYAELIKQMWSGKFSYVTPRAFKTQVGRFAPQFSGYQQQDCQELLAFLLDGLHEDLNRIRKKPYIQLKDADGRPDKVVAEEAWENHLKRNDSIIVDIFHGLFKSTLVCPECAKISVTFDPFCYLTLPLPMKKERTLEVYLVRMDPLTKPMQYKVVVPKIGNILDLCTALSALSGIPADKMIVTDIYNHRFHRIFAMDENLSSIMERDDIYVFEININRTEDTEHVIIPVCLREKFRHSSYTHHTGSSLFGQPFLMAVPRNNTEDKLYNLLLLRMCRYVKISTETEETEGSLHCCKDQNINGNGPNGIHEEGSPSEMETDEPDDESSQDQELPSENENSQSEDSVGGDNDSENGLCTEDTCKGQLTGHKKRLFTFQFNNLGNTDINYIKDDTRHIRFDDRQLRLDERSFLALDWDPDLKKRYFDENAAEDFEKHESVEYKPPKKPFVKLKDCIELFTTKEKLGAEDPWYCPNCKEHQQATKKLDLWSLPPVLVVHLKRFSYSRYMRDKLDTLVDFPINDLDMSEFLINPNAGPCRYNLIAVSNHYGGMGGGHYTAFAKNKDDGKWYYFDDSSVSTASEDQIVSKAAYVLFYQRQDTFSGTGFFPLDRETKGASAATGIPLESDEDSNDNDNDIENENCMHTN
Chain of UniProt Q9H269 (Q9H269 whole entry, looked up): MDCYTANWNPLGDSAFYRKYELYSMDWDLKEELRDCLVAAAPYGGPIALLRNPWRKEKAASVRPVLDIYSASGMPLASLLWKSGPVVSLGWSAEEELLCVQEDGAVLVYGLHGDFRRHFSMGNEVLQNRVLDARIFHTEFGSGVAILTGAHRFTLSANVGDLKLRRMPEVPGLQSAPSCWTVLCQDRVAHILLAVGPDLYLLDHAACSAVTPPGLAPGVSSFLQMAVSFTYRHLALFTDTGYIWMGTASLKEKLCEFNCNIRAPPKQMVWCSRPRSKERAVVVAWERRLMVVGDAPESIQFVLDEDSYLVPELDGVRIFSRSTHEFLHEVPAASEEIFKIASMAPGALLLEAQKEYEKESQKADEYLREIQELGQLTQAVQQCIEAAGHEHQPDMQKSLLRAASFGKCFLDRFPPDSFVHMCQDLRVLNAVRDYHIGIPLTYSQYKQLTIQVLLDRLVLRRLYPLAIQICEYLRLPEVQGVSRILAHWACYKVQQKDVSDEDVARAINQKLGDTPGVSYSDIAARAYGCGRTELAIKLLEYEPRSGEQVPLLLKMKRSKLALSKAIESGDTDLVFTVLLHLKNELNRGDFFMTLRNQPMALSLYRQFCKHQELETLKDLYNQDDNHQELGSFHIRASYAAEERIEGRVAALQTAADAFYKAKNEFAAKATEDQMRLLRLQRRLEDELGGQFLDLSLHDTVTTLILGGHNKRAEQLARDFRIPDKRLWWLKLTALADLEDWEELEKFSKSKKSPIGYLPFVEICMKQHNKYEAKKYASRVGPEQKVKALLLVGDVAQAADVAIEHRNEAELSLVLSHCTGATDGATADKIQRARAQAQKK
Chain of UniProt Q96AJ9 (Q96AJ9 whole entry, looked up): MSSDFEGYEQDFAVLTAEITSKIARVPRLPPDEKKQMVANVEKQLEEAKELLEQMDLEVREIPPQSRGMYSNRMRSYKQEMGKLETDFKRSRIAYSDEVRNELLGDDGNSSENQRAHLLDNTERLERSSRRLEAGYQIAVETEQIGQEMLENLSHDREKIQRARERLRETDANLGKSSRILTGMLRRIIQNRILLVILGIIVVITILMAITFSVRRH
Chain of UniProt P02585 (P02585 whole entry, looked up): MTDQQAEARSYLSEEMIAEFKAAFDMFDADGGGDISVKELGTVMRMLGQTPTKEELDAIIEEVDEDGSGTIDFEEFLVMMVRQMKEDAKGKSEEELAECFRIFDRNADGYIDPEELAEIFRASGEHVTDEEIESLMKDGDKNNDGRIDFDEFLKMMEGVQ
Chain of UniProt O00220 (O00220 whole entry, looked up): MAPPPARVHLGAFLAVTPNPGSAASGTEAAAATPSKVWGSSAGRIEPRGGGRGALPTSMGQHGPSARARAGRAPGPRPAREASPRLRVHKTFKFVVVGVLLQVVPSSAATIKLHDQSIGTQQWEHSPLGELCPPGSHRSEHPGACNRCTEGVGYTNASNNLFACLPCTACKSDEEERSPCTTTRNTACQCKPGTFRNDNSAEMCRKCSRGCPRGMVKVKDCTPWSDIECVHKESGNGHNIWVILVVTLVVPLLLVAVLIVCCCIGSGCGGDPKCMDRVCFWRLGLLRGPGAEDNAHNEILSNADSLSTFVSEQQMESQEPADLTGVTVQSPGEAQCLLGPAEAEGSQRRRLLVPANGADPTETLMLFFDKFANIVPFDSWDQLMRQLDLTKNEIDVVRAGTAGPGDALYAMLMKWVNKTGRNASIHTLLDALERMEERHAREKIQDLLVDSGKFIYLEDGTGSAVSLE
Chain of UniProt Q5U3C3 (Q5U3C3 whole entry, looked up): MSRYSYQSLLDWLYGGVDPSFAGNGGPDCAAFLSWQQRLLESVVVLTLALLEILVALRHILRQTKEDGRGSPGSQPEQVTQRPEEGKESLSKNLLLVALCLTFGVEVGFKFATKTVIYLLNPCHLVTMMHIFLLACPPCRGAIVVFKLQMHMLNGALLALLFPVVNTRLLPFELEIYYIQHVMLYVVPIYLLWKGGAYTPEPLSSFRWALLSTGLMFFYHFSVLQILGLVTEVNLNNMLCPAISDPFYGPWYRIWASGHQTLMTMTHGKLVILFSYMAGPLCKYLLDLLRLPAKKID

Target	log2 fold change
TSG101 (UniProt Q99816)	-0.07 (inactive)
VTA1 (UniProt Q9NP79)	-0.033 (inactive)
VDAC1 (UniProt P21796)	-0.036 (inactive)
WASHC2C, A0A096LPC5	0.057 (inactive)
VTI1B (UniProt Q9UEU0)	-0.027 (inactive)
UBE2Q1 (UniProt Q7Z7E8)	-0.042 (inactive)
TMEM106B (UniProt Q9NUM4)	0.06 (inactive)
TMEM164 (UniProt Q5U3C3)	-0.306 (inactive)
USP48 isoform 8 (UniProt Q86UV5)	-0.075 (inactive)
USP15 (UniProt Q9Y4E8)	-0.004 (inactive)
UFD1 isoform 1 (UniProt Q92890)	-0.033 (inactive)
WDR46 (UniProt O15213)	0.425 (inactive)
USP14 (UniProt P54578)	-0.035 (inactive)
XPNPEP3 (UniProt Q9NQH7)	-0.082 (inactive)
UCHL5 (UniProt Q9Y5K5)	-0.035 (inactive)
VPS16 (UniProt Q9H269)	-0.093 (inactive)
VAMP7 (UniProt P51809)	-0.095 (inactive)
XPO1 (UniProt O14980)	-0.121 (inactive)

Target	log2 fold change
TNFRSF10A (UniProt O00220)	0.028 (inactive)
UBLCP1 (UniProt Q8WVY7)	-0.001 (inactive)
TMEM189-UBE2V1 (UniProt I3L0A0)	-0.051 (inactive)
WASH2P (UniProt Q6VEQ5)	-0.067 (inactive)
VTI1A (UniProt Q96AJ9)	-0.015 (inactive)
TNNC2 (UniProt P02585)	0.038 (inactive)
TMEM223 (UniProt A0PJW6)	-0.109 (inactive)
U2AF1 isoform 2 (UniProt Q01081)	0.034 (inactive)
XRCC5 (UniProt P13010)	-0.049 (inactive)
TNPO1 (UniProt Q92973)	-0.096 (inactive)
VPS52 (UniProt Q8N1B4)	0.017 (inactive)
TMEM263 (UniProt Q8WUH6)	-0.654 (active)
USP25 isoform 3 (UniProt Q9UHP3)	0.037 (inactive)
VPS50 (UniProt Q96JG6)	-0.021 (inactive)
UBAP1 isoform 4 (UniProt Q9NZ09)	0.078 (inactive)
TNPO2 (UniProt O14787)	-0.005 (inactive)
VPS18 (UniProt Q9P253)	0.009 (inactive)
TRIM28 (UniProt Q13263)	-0.017 (inactive)

compound: CO[C@H]1C[C@@H]2CC[C@@H](C)[C@@](O)(O2)C(=O)C(=O)N2CCCC[C@H]2C(=O)O[C@H]([C@H](C)C[C@@H]2CC[C@H](n3cnnn3)[C@H](OC)C2)CC(=O)[C@H](C)/C=C(\C)[C@@H](O)[C@@H](OC)C(=O)[C@H](C)C[C@H](C)/C=C/C=C/C=C/1C [zotarolimus]; test: as above
In short: as §1

Target	log2 fold change
TSG101 (UniProt Q99816)	0.029 (inactive)
VTA1 (UniProt Q9NP79)	0.044 (inactive)
VDAC1 (UniProt P21796)	-0.01 (inactive)
WASHC2C, A0A096LPC5	-0.062 (inactive)
VTI1B (UniProt Q9UEU0)	-0.063 (inactive)
UBE2Q1 (UniProt Q7Z7E8)	0.022 (inactive)
TMEM106B (UniProt Q9NUM4)	-0.082 (inactive)
TMEM164 (UniProt Q5U3C3)	-0.039 (inactive)
USP48 isoform 8 (UniProt Q86UV5)	0.089 (inactive)
USP15 (UniProt Q9Y4E8)	0.051 (inactive)
UFD1 isoform 1 (UniProt Q92890)	-0.028 (inactive)
WDR46 (UniProt O15213)	0.075 (inactive)
USP14 (UniProt P54578)	0.04 (inactive)
XPNPEP3 (UniProt Q9NQH7)	-0.021 (inactive)
UCHL5 (UniProt Q9Y5K5)	0.026 (inactive)
VPS16 (UniProt Q9H269)	0.033 (inactive)
VAMP7 (UniProt P51809)	-0.005 (inactive)
XPO1 (UniProt O14980)	0.004 (inactive)

Target	log2 fold change
TNFRSF10A (UniProt O00220)	-0.035 (inactive)
UBLCP1 (UniProt Q8WVY7)	-0.008 (inactive)
TMEM189-UBE2V1 (UniProt I3L0A0)	-0.049 (inactive)
WASH2P (UniProt Q6VEQ5)	-0.029 (inactive)
VTI1A (UniProt Q96AJ9)	-0.024 (inactive)
TNNC2 (UniProt P02585)	-0.006 (inactive)
TMEM223 (UniProt A0PJW6)	0.083 (inactive)
U2AF1 isoform 2 (UniProt Q01081)	0.043 (inactive)
XRCC5 (UniProt P13010)	0.087 (inactive)
TNPO1 (UniProt Q92973)	0.012 (inactive)
VPS52 (UniProt Q8N1B4)	0.044 (inactive)
TMEM263 (UniProt Q8WUH6)	-0.038 (inactive)
USP25 isoform 3 (UniProt Q9UHP3)	0.014 (inactive)
VPS50 (UniProt Q96JG6)	0.028 (inactive)
UBAP1 isoform 4 (UniProt Q9NZ09)	0.045 (inactive)
TNPO2 (UniProt O14787)	0.065 (inactive)
VPS18 (UniProt Q9P253)	0.024 (inactive)
TRIM28 (UniProt Q13263)	0.046 (inactive)
